Experimental findings from the supplement of paper PMC10849652 are described below.

Targets with a hit are over-represented here; the source holds about 8,800 in all. About 0.5% of all pairs of compound and target were hits.

Sequence of UniProt O14893 (O14893 whole entry, looked up): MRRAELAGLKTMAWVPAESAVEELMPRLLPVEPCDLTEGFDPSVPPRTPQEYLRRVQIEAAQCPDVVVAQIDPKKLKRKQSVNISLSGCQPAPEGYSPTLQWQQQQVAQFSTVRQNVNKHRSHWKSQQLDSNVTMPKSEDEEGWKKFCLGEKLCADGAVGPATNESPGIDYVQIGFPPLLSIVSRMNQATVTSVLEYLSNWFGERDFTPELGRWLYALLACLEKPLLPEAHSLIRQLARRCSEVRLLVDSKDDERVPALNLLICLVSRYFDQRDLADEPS
Sequence of UniProt O75616 (O75616 whole entry, looked up): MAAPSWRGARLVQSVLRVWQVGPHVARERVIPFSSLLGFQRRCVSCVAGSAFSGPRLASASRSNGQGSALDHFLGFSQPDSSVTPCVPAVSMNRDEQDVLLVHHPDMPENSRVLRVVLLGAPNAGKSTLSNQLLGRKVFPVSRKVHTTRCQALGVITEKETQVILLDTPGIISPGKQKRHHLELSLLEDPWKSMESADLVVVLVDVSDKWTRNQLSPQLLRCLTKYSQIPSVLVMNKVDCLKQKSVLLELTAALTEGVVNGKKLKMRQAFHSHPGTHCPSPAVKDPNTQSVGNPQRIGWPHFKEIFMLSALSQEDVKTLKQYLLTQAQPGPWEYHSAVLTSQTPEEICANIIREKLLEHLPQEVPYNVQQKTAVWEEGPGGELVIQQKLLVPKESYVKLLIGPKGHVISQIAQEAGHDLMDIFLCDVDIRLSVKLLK
Sequence of UniProt Q86UY5 (Q86UY5 whole entry, looked up): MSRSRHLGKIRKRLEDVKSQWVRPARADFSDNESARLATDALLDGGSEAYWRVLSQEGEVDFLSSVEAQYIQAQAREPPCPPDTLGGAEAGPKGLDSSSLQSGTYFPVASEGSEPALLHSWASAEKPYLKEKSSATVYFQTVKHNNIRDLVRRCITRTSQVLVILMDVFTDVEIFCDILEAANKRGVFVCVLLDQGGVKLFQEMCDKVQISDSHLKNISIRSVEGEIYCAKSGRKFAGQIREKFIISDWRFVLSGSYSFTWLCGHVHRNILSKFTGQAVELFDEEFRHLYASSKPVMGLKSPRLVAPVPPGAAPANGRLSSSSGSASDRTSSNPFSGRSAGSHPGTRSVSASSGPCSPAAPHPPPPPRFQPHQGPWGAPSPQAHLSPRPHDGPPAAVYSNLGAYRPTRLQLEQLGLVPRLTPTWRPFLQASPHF
Sequence of UniProt Q01844 (Q01844 whole entry, looked up): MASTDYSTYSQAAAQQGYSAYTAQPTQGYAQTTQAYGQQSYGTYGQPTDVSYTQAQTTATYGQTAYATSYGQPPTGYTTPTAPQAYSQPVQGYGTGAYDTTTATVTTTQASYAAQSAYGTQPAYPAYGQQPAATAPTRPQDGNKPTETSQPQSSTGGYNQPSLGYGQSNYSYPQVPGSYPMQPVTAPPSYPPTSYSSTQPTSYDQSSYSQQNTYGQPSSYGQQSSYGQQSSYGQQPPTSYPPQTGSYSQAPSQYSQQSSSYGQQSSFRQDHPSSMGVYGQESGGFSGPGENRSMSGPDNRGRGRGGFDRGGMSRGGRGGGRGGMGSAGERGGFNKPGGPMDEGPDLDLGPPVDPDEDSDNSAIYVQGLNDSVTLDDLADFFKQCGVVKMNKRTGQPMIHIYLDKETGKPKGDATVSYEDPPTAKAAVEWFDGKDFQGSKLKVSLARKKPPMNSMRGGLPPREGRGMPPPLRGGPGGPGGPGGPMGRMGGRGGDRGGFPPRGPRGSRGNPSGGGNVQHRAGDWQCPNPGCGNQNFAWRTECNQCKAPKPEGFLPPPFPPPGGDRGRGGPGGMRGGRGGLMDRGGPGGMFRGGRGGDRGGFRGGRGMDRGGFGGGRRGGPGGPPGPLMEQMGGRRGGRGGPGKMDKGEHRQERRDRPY
Sequence of UniProt P51116 (P51116 whole entry, looked up): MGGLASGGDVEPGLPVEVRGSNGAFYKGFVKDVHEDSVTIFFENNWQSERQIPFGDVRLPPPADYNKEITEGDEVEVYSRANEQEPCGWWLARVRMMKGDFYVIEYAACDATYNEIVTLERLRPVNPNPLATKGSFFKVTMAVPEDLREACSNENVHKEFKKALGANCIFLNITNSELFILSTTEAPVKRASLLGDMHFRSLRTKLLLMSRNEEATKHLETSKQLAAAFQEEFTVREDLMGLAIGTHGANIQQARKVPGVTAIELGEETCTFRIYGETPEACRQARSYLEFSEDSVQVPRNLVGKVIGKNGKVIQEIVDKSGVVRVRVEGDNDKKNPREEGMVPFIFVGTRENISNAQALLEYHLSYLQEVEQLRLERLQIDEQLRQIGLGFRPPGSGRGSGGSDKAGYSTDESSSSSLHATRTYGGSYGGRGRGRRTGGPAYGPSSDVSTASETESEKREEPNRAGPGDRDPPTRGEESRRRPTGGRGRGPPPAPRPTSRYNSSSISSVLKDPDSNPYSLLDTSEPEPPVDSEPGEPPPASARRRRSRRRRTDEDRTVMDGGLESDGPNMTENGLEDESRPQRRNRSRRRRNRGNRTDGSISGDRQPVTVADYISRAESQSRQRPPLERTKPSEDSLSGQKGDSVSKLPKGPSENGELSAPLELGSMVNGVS
Sequence of UniProt Q92538 (Q92538 whole entry, looked up): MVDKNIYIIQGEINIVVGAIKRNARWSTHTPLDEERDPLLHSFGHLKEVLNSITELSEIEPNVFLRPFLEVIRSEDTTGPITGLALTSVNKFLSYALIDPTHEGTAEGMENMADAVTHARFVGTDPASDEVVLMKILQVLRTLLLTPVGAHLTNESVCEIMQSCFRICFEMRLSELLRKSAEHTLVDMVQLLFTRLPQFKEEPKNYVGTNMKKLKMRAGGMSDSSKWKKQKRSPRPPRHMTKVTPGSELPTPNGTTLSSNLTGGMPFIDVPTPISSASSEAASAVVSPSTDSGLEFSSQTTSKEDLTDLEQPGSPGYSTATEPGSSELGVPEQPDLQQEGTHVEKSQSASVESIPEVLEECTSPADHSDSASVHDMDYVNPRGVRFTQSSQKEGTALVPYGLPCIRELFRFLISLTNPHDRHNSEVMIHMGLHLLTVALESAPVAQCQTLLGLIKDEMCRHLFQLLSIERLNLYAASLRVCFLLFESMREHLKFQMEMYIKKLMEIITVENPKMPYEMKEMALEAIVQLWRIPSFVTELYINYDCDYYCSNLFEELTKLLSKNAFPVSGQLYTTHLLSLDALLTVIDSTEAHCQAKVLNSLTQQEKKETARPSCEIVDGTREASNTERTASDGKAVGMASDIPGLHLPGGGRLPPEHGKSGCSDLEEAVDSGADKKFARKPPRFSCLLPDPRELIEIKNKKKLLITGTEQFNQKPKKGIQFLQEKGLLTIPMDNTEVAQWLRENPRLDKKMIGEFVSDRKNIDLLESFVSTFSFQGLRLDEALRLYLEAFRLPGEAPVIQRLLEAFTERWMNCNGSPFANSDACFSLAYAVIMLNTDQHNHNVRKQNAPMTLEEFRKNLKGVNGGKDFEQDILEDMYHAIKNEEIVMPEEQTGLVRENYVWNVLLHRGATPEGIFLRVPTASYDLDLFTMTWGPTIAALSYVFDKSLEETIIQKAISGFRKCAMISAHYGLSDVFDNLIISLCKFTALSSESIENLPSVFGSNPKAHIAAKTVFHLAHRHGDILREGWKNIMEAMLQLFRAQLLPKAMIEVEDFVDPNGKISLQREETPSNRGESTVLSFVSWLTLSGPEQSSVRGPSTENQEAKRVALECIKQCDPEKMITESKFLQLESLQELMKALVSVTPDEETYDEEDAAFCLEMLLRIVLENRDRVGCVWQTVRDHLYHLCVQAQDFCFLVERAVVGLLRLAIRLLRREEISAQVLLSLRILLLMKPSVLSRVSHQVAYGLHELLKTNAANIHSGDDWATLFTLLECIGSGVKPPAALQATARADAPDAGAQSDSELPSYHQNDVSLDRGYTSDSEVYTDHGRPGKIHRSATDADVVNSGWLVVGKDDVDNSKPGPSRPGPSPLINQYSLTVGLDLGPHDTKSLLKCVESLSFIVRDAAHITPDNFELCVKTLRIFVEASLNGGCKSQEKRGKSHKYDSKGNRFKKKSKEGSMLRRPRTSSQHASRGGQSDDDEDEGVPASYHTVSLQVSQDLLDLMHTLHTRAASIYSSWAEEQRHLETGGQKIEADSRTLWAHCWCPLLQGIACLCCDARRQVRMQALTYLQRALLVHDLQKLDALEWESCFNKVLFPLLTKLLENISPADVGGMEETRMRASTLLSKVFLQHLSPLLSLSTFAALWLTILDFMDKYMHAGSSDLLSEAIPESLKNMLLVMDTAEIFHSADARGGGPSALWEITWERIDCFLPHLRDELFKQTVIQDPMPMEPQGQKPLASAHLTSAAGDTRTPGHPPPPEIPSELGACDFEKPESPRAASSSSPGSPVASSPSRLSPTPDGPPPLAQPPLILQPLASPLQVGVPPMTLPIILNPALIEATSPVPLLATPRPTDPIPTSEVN
Sequence of UniProt Q56P03 (Q56P03 whole entry, looked up): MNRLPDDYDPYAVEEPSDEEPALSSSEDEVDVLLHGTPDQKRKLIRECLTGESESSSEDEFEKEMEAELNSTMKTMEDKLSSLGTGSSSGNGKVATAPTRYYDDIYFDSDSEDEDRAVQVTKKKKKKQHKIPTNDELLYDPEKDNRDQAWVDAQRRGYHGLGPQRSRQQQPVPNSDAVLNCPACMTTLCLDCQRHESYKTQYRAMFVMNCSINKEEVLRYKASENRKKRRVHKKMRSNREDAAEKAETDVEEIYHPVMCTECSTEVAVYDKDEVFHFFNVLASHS
Sequence of UniProt Q9H410 (Q9H410 whole entry, looked up): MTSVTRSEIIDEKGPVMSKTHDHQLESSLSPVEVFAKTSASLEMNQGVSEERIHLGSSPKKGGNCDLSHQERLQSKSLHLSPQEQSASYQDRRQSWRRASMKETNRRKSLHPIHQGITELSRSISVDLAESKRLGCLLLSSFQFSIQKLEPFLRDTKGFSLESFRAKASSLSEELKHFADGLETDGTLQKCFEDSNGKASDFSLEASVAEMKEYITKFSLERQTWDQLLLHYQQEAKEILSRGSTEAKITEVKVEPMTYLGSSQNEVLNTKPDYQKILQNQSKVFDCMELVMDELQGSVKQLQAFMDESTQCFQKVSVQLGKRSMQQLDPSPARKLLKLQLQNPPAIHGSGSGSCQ

Compound in one test: CN1CCN(CCOc2cc(OC3CCOCC3)c3c(Nc4c(Cl)ccc5c4OCO5)ncnc3c2)CC1 [saracatinib]
In words: log2 fold change, soluble protein after heating vs DMSO (PISA); higher = thermal stabilisation; K562 lysate, 10 uM; active = over 0.2 and 3.5 SD of the protein, either way, in both replicates (recomputed). The essentials:
(§1)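 Thermal stability, expressed as log-two fold change relative to solvent controls, is given from duplicates. Crude K562 extract in PBS pH 7.4 with 1 mM MgCl2, at 1 mg/mL protein, was treated with 10 μM compound for 30 min and heated in aliquots for 3 min across 48°C-58°C. After pooling, adjustment to 0.5% NP-40 at 4°C and centrifugation at 21,000xg for 90 min, supernatant protein was measured by TMTpro 16plex LC-MS/MS with channel sums equalised.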
As to GEMIN4 (UniProt P57678), the log2 fold change is 0.091 (inactive).

Regarding ERAL1 (UniProt O75616), the log2 fold change is -0.035 (inactive).

Regarding EMC7 (UniProt Q9NPA0), the log2 fold change is 0.005 (inactive).

For the target EED, A0A5F9ZI63, the log2 fold change is 0.026 (inactive).

Turning to FAM118B (UniProt Q9BPY3), the log2 fold change was 0.004 (inactive).

As to GBF1 (UniProt Q92538), the log2 fold change is -0.011 (inactive).

Consider FLT4 (UniProt P35916), for which the log2 fold change was -0.036 (inactive).

With ERLIN1 (UniProt O75477), the log2 fold change is 0.041 (inactive).

Regarding EAPP (UniProt Q56P03), the log2 fold change was 0.034 (inactive).

Take GIGYF2 (UniProt Q6Y7W6): the log2 fold change is 0.009 (inactive).

As to FOXK1 (UniProt P85037), the log2 fold change is 0.005 (inactive).

As to EIF2B4 (UniProt Q9UI10), the log2 fold change is 0.042 (inactive).

On to GAPDH (UniProt P04406), for which the log2 fold change was 0 (inactive).

Take EEF1AKMT4 (UniProt P0DPD7): the log2 fold change is -0.033 (inactive).

Take FYCO1 isoform 4 (UniProt Q9BQS8): the log2 fold change was 0.04 (inactive).

On to ETHE1 (UniProt O95571), for which the log2 fold change was 0.001 (inactive).

On to FBXO22 (UniProt Q8NEZ5), for which the log2 fold change was -0.015 (inactive).

EP300 (UniProt Q09472): the log2 fold change was 0.027 (inactive).

With GEMIN2 (UniProt O14893), the log2 fold change is 0.025 (inactive).

As for DYNC1I2 isoform 2 (UniProt Q13409), the log2 fold change was -0.077 (inactive).

Take DYNC1I2 isoform 5 (UniProt Q13409): the log2 fold change was 0.003 (inactive).

Turning to EPB41, A0A2R8Y783, the log2 fold change was 0.075 (inactive).

Take FXR2 (UniProt P51116): the log2 fold change was 0.034 (inactive).

As to FPGT (UniProt O14772), the log2 fold change is 0.017 (inactive).

As to FHOD1 (UniProt Q9Y613), the log2 fold change was 0.015 (inactive).

Regarding EFCAB14 (UniProt O75071), the log2 fold change was 0.023 (inactive).

Consider DSN1 (UniProt Q9H410), for which the log2 fold change is 0.034 (inactive).

For FAM83D (UniProt Q9H4H8), the log2 fold change was -0.008 (inactive).

In the case of EWSR1 isoform 5 (UniProt Q01844), the log2 fold change is -0.017 (inactive).

As to FAM83A (UniProt Q86UY5), the log2 fold change was 0.01 (inactive).

On to GABPB1 isoform 3 (UniProt Q06547), for which the log2 fold change was -0.006 (inactive).

In the case of DUS2 (UniProt Q9NX74), the log2 fold change is -0.095 (inactive).

With EIF2AK2 (UniProt P19525), the log2 fold change is -0.011 (inactive).

Compound in another test: CN1CCN(c2nc(C3=C(c4c[nH]c5ccccc45)C(=O)NC3=O)c3ccccc3n2)CC1 [sotrastaurin]
Described as above. The essentials: as §1
Turning to GEMIN4 (UniProt P57678), the log2 fold change is 0.041 (inactive).

Regarding ERAL1 (UniProt O75616), the log2 fold change is 0.02 (inactive).

Regarding EMC7 (UniProt Q9NPA0), the log2 fold change is 0.026 (inactive).

Turning to EED, A0A5F9ZI63, the log2 fold change was 0.031 (inactive).

As for FAM118B (UniProt Q9BPY3), the log2 fold change is 0.048 (inactive).

Regarding GBF1 (UniProt Q92538), the log2 fold change was 0.019 (inactive).

Take FAT2 (UniProt Q9NYQ8): the log2 fold change was 0.125 (inactive).

For ERLIN1 (UniProt O75477), the log2 fold change is -0.023 (inactive).

Take EAPP (UniProt Q56P03): the log2 fold change was -0.008 (inactive).

As to GIGYF2 (UniProt Q6Y7W6), the log2 fold change was -0.001 (inactive).

Take FOXK1 (UniProt P85037): the log2 fold change is -0.012 (inactive).

Turning to EIF2B4 (UniProt Q9UI10), the log2 fold change was 0.047 (inactive).

GAPDH (UniProt P04406): the log2 fold change was -0.01 (inactive).

With EEF1AKMT4 (UniProt P0DPD7), the log2 fold change is -0.004 (inactive).

Take FYCO1 isoform 4 (UniProt Q9BQS8): the log2 fold change is 0 (inactive).

With ETHE1 (UniProt O95571), the log2 fold change is -0.004 (inactive).

With FBXO22 (UniProt Q8NEZ5), the log2 fold change was 0.01 (inactive).

On to EP300 (UniProt Q09472), for which the log2 fold change is -0.022 (inactive).

On to GEMIN2 (UniProt O14893), for which the log2 fold change is -0.045 (inactive).

Turning to DYNC1I2 isoform 2 (UniProt Q13409), the log2 fold change was 0.006 (inactive).

In the case of DYNC1I2 isoform 5 (UniProt Q13409), the log2 fold change was -0.034 (inactive).

With FBXO45 (UniProt P0C2W1), the log2 fold change was 0.028 (inactive).

Consider FYN (UniProt P06241), for which the log2 fold change was 0.023 (inactive).

Regarding GAA (UniProt P10253), the log2 fold change was -0.039 (inactive).

Turning to FXR2 (UniProt P51116), the log2 fold change was -0.009 (inactive).

With FPGT (UniProt O14772), the log2 fold change is -0.001 (inactive).

With FHOD1 (UniProt Q9Y613), the log2 fold change is 0.036 (inactive).

For EFCAB14 (UniProt O75071), the log2 fold change was 0.005 (inactive).

As for DSN1 (UniProt Q9H410), the log2 fold change is 0.003 (inactive).

Turning to FAM83D (UniProt Q9H4H8), the log2 fold change is 0.032 (inactive).

Consider EWSR1 isoform 5 (UniProt Q01844), for which the log2 fold change was 0.037 (inactive).

With FAM83A (UniProt Q86UY5), the log2 fold change was -0.049 (inactive).

Consider GABPB1 isoform 3 (UniProt Q06547), for which the log2 fold change was -0.022 (inactive).

Take DUS2 (UniProt Q9NX74): the log2 fold change was -0.017 (inactive).

EIF2AK2 (UniProt P19525): the log2 fold change is 0.007 (inactive).

Compound in the next test: CN1CC[C@H](c2c(O)cc(O)c3c(=O)cc(-c4ccccc4Cl)oc23)[C@H](O)C1 [alvocidib]
Described as above. The essentials:
as §1
GEMIN4 (UniProt P57678): the log2 fold change is 0.017 (inactive).

For the target ERAL1 (UniProt O75616), the log2 fold change is 0.005 (inactive).

In the case of EMC7 (UniProt Q9NPA0), the log2 fold change is -0.146 (inactive).

For the target EED, A0A5F9ZI63, the log2 fold change was -0.007 (inactive).

As for FAM118B (UniProt Q9BPY3), the log2 fold change is -0.023 (inactive).

With GBF1 (UniProt Q92538), the log2 fold change was 0 (inactive).

As to FAT2 (UniProt Q9NYQ8), the log2 fold change is -0.214 (inactive).

As for FLT4 (UniProt P35916), the log2 fold change is -0.086 (inactive).

In the case of ERLIN1 (UniProt O75477), the log2 fold change is 0.006 (inactive).

Take EAPP (UniProt Q56P03): the log2 fold change was 0.048 (inactive).

On to GIGYF2 (UniProt Q6Y7W6), for which the log2 fold change is -0.028 (inactive).

With FOXK1 (UniProt P85037), the log2 fold change is -0.037 (inactive).

On to GAPDH (UniProt P04406), for which the log2 fold change is 0.01 (inactive).

For the target EEF1AKMT4 (UniProt P0DPD7), the log2 fold change is -0.029 (inactive).

As to FYCO1 isoform 4 (UniProt Q9BQS8), the log2 fold change was -0.052 (inactive).

Take ETHE1 (UniProt O95571): the log2 fold change is -0.076 (inactive).

As to FBXO22 (UniProt Q8NEZ5), the log2 fold change is -0.027 (inactive).

In the case of EP300 (UniProt Q09472), the log2 fold change was -0.098 (inactive).

As for GEMIN2 (UniProt O14893), the log2 fold change is 0.034 (inactive).

As for DYNC1I2 isoform 2 (UniProt Q13409), the log2 fold change was 0.065 (inactive).

Take DYNC1I2 isoform 5 (UniProt Q13409): the log2 fold change is 0.002 (inactive).

On to FBXO45 (UniProt P0C2W1), for which the log2 fold change is -0.047 (inactive).

On to EPB41, A0A2R8Y783, for which the log2 fold change was -0.248 (inactive).

As to FYN (UniProt P06241), the log2 fold change is -0.078 (inactive).

As for GAA (UniProt P10253), the log2 fold change was -0.006 (inactive).

FXR2 (UniProt P51116): the log2 fold change is 0 (inactive).

Regarding FPGT (UniProt O14772), the log2 fold change was 0.031 (inactive).

Turning to FHOD1 (UniProt Q9Y613), the log2 fold change is -0.034 (inactive).

On to EFCAB14 (UniProt O75071), for which the log2 fold change is -0.056 (inactive).

For the target DSN1 (UniProt Q9H410), the log2 fold change was -0.046 (inactive).

With FAM83D (UniProt Q9H4H8), the log2 fold change was -0.009 (inactive).

With EWSR1 isoform 5 (UniProt Q01844), the log2 fold change was -0.002 (inactive).

In the case of FAM83A (UniProt Q86UY5), the log2 fold change was -0.095 (inactive).

Consider GABPB1 isoform 3 (UniProt Q06547), for which the log2 fold change is -0.013 (inactive).

Regarding DUS2 (UniProt Q9NX74), the log2 fold change is 0.056 (inactive).

For the target EIF2AK2 (UniProt P19525), the log2 fold change is 0.004 (inactive).
